PubChem BioAssay AID1892 (NMMLSC, 2009)
The campaign covered roughly 5,900 compounds. About 140 (2.4%) were called active. No stated cut-off is given here; in the data, active means binding response below about 16% or above about 210%; inactive means in between. Many of the other results were omitted from the sample, so actives are more common in it than they were.

The compounds below were run against Mitogen-activated protein kinase kinase kinase 2 (Homo sapiens) (UniProt Q9Y2U5) (assay: wildtype MEKK2 PB1-MEK5 interaction enhancers or blockers – biochemical, single concentration, multiplex bead flow cytometry, confirmation (AID 1892)). Details: Alexa488-MEK5 binding to MEKK2 WT, at 10 µM, actives lie on both sides.

Compound	binding response (% of control)
Cc1ccc(C(=O)N/C(=C/c2ccco2)C(=O)NCCc2c[nH]c3ccccc23)cc1C	101% (inactive)
Cc1cc(C)nc(-n2ncc3c2CC(c2ccc(C(C)C)cc2)CC3=O)n1 (stereo not given)	102% (inactive)
O=C(Cc1cccs1)N/N=C/c1ccc(OCc2ccccc2)cc1	101% (inactive)
Cc1ccc(NC(=S)N(CCCN2CCCC2)Cc2cccn2Cc2ccc(Cl)cc2)cc1	160% (inactive)
O=C(NCc1ccccc1Cl)NC(=O)c1csc([N+](=O)[O-])c1	104% (inactive)
COc1cccc(OC)c1C(=O)Nc1ccc(Cc2ccncc2)cc1	100% (inactive)
CN(C)CCCNC(=O)/C=C/c1ccc(OCc2c(F)cccc2Cl)cc1	150% (inactive)
CCc1nnc(NC(=O)c2sc3nc(C)cc(COC)c3c2N)s1	107% (inactive)
CC(C)(C)c1nnc(NC(=O)C2c3ccccc3Oc3ccccc32)s1	93% (inactive)
CSCC[C@H](NC(=O)CCCn1nnc2ccccc2c1=O)C(=O)O	105% (inactive)
COc1cc(C)nc(N2CCCC(C(=O)NCC(C)C)C2)n1 (stereo not given)	97% (inactive)
COC(=O)C1=NN(c2ccccc2)C2C(=O)N(c3ccccc3OC)C(=O)C12 (stereo not given)	97% (inactive)
CC(=O)Nc1ccc(N2CCOCC2)c(C(=O)Nc2cccc(C)c2)c1	102% (inactive)
CC(C)(C)NC(=O)Cn1cnc([N+](=O)[O-])n1	96% (inactive)
CC(C)C(=O)N1c2ccccc2NC2=C(C(=O)CCC2)C1c1ccc(N(C)C)cc1 (stereo not given)	116% (inactive)
O=C(O)/C=C\C(=O)Nc1ccc(OCc2ccccc2)cc1	102% (inactive)
C=C(C)C1CC=C(C)/C(=N\NC(=O)CNc2ccccc2OC)C1 (stereo not given)	107% (inactive)
Cc1cccc(CSc2nnc(C)c(=O)n2N)c1	100% (inactive)
CNC(=O)/C(=C\C=C\c1ccccc1)NC(=O)c1ccc([N+](=O)[O-])cc1	99% (inactive)
C#CCOCCOCCOCCNc1nc(N2CCN(C(=O)[C@H](CCCCN)n3cc([C@@H](N)C(C)CC)nn3)CC2)nc(N2CCN(C(=O)[C@H](Cc3ccc(O)cc3)n3cc([C@@H](N)C(C)CC)nn3)CC2)n1 (stereo not given in full)	183% (inactive)

Compound	binding response (% of control)
CCCn1c(=N)n(CC(=O)c2ccc(Cl)c(Cl)c2)c2ccccc21	144% (inactive)
COc1ccc(CNC(=O)C2CCN(S(C)(=O)=O)CC2)cc1	103% (inactive)
CN(C)CCCNC(=O)c1cc(C(=O)Cc2ccc(Cl)cc2)c[nH]1	106% (inactive)
Cn1ccc(=Nc2ccc(NC(=O)c3ccc(N=c4ccn(C)c5ccc([N+](=O)[O-])cc45)cc3)cc2)cc1	152% (inactive)
COc1ccc(-c2[nH]ncc2CN(C)Cc2c(C)n[nH]c2C)c(OC)c1	108% (inactive)
Cn1c(C(=O)NCCCN2CCCCC2)cc2sccc21	119% (inactive)
N=C1/C(=C/c2cccn2-c2cccc([N+](=O)[O-])c2)C(=O)N=C2SC=CN12	99% (inactive)
Cc1ccc(CNC(=O)Cn2c(=O)c3sccc3n(Cc3cccc([N+](=O)[O-])c3)c2=O)cc1	103% (inactive)
CC(C)c1ccc(C(=O)NCCCc2ccccc2)cc1	94% (inactive)
Cc1cccc(OCCNC(=O)CSc2ccc(C(F)(F)F)cc2[N+](=O)[O-])c1	104% (inactive)
O=C(Nc1ccn(Cc2ccccc2)n1)c1cccc(F)c1	105% (inactive)
COc1ccc(C2CC(=O)Nc3cc(C)c(C)cc32)c(OC)c1OC (stereo not given)	101% (inactive)
Cc1onc(-c2ccccc2Cl)c1C(=O)OCC(=O)c1ccccc1	94% (inactive)
COc1cccc(NC(=S)NCCCN2CCOCC2)c1	109% (inactive)
COc1ccccc1N=C(C)C1=C(O)COC1=O	106% (inactive)
O=C(COC(=O)CNC(=O)c1ccco1)Nc1ccc(F)cc1	98% (inactive)
CCOc1nnc(C)c2c(C)n(-c3cccc(Cl)c3)nc12	86% (inactive)
Cc1ccccc1OCC(=O)Nc1ccc(N2CCN(C(=O)C(C)C)CC2)c(Cl)c1	93% (inactive)
O=C(CN1CCN(C(=O)c2ccco2)CC1)Nc1ccc(Cl)c(C(F)(F)F)c1	112% (inactive)
COc1ccc(S(=O)(=O)N2CN(CCc3ccc(OC)c(OC)c3)c3nc4ccccc4nc32)cc1	96% (inactive)

Compound	binding response (% of control)
CCOc1cc(C2C(C(=O)OC)=CN(C3CCCC3)C=C2C(=O)OC)cc(Br)c1O	108% (inactive)
C/C(=N\NC(=O)CNC(=O)C(c1ccccc1)c1ccccc1)c1ccc(C)cc1	106% (inactive)
Cc1cccc(/C=N/NC(=O)CNc2cccc3ccccc23)n1	103% (inactive)
CN(C)CCCN(C(=O)c1ccc(S(=O)(=O)N2CCCc3ccccc32)cc1)c1nc2ccc(F)cc2s1	198% (inactive)
C#CCOCCOCCOCCNc1nc(N2CCN(C(=O)C([C@@H](C)CC)n3cc(C(N)COC(=O)C(F)(F)F)nn3)CC2)nc(N2CCN(C(=O)[C@H](CCCCN)n3cc(C(N)CC(C)C)nn3)CC2)n1 (stereo not given in full)	191% (inactive)
O=C(c1ccco1)N1CCN(c2cccc(Cl)c2)CC1	93% (inactive)
O=C1NCC(=O)N(Cc2ccccc2)/C1=C/c1ccccc1	75% (inactive)
CCOC(=O)c1cc2occc2n1CC(=O)N1CCN(C(=O)c2ccco2)CC1	92% (inactive)
CCN(CC)C(=O)CC(c1ccc2c(c1)OCO2)c1c(OC)cc(OC)c2c(-c3ccccc3)cc(=O)oc12 (stereo not given)	99% (inactive)
COc1ccc(C(=O)NCC(=O)N/N=C/c2ccc([N+](=O)[O-])o2)cc1OC	92% (inactive)
CCCc1nnc(SCC(=O)N2C(C)CCCC2C)n1CC (stereo not given)	110% (inactive)
COc1ccc(S(=O)(=O)Nc2ccc3oc(C)c(C(C)=O)c3c2)cc1	95% (inactive)
COc1cccc(C2CC(c3ccccc3)=NN2S(=O)(=O)c2ccccc2)c1OC (stereo not given)	98% (inactive)
CCOC(=O)c1c(-c2ccccc2)csc1NC(=S)NC(=O)c1ccccc1	102% (inactive)
O=C(NCC1CCCCC1)c1cc(S(=O)(=O)N2CCCCC2)ccc1N1CCOCC1	87% (inactive)
N=c1c2c(-c3ccccc3)c(-c3ccccc3)n(Cc3ccccc3)c2ncn1CCCO	134% (inactive)
COc1cccc(/C(C)=N/Nc2ncc(Cl)cc2Cl)c1	100% (inactive)
CN(C)c1ccc(/C=C2\NC(=S)N(Cc3ccccc3)C2=O)cc1	86% (inactive)
O=C(NCCC1=CCCCC1)c1ccc(Cl)c([N+](=O)[O-])c1	105% (inactive)
Cc1cccc(CN2CCC(CNC(=O)Nc3ccc(F)c(Cl)c3)CC2)c1	126% (inactive)
